Among all 220,000 compounds or so, about 2,000 (0.91%) were called active. Inconclusive results (about 2%) are left out. The list is a sample of the results. Results with a measured potency or affinity are listed apart. Values without a mark were called inactive. Rule as the data show it: inconclusive = inhibition above about 80% without an active follow-up result; inactive = below that; test concentration not stated here.
test: M. tuberculosis H37Rv growth inhibitors, H37Rv strain (AID 1626); details: active compounds read high, concentration not given here;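 also: bacteria incubated seven days before Alamar blue readout; 0% = bacteria only wells and 100% = bacteria with antibiotic wells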

Point of comparison: `Cc1ccc(/C=N/NC(=O)CCCOc2ccc(Cl)cc2Cl)cc1[N+](=O)[O-]`, inhibition -5.05%. Against it:
- COc1ccc(/C=C/C(=O)C(C)(C)C)cc1OC — higher, 7.04%
- COc1ccc(/C=C/C(=O)O)cc1OC — higher, -4.92%
- CCOC(=O)c1cc(-c2ccccc2)sc1NC(=O)C(C)OC(=O)c1ccncc1 (centres undefined) — higher, 0.66%
- C=CCSc1nc(C)cc(C(=O)OCC)c1C#N — higher, -3.16%
- COc1ccccc1C(=O)O/N=C(\c1ccccc1)c1ccncc1 — higher, 3.28%
- CCOc1cccc(/C=C/C(=O)O)c1 — higher, 4.51%
- CCOC(=O)N/N=C/C=C/c1ccccc1 — lower, -6.43%
- Oc1csc(Cc2nc(-c3ccc(Br)cc3)cs2)n1 — higher, 38.3%
- O=C(Nc1ccccn1)c1c(O)c2cccc3c2n(c1=O)CCC3 — higher, -3.22%
- CCNCCNC(=O)c1c(O)c2cccc3c2n(c1=O)CCC3 — higher, 1.67%
- CNC(=O)c1c(O)c2cccc3c2n(c1=O)CC3 — higher, -2%
- CCCCNC(=O)c1c(O)c2cccc3c2n(c1=O)CCC3 — higher, 3.46%
- Cc1cccc(NC(=O)c2c(O)c3cccc4c3n(c2=O)CCC4)n1 — lower, -9.1%
- O=C(NCc1cccnc1)c1c(O)c2cccc3c2n(c1=O)CCC3 — higher, -3.06%
- COc1ccc(-n2cnnc2SCC(=O)Nc2cccnc2Cl)cc1 — higher, 2.1%
- O=C(Nc1nccs1)c1ccc(Cl)c(S(=O)(=O)N2CCOCC2)c1 — lower, -20.2%
- CC1C(c2ccccc2)=NNc2nc3c(c(=O)n(C)c(=O)n3C)n21 (centres undefined) — lower, -9.85%
- Cc1cccc2c1CC(C)(C)N=C2C1=C(O)CC(C)(C)CC1=O — higher, 2.19%
- CC(=O)Nc1ccc(NC(=O)CCc2nc3ccccc3c(=O)[nH]2)cc1 — higher, 2.86%
- CCCCn1c(O)c(C(C)=NCc2ccc3c(c2)OCO3)c(=O)[nH]c1=O — higher, 10.3%
- O=c1[nH]c(=O)n(CCc2ccccc2)c(O)c1C=NCc1ccc2c(c1)OCO2 — higher, -3.13%
- Cc1cc(C)c(C(=O)/C=C/c2ccc3c(c2)OCO3)c(=O)[nH]1 — higher, -2.72%
- COc1ccc(/C=C/C(=O)c2c(O)n(CCC3=CCCCC3)c(=O)[nH]c2=O)cc1OC — higher, 36.6%
- CCCCn1c(O)c(C(CC)=NCc2ccc3c(c2)OCO3)c(=O)[nH]c1=O — higher, -0.92%
- Cn1c(N)c(C(=O)/C=C/c2ccccc2)c(=O)[nH]c1=O — lower, -9.59%
- COc1cc(/C=C/C(=O)CC(=O)/C=C/c2ccc(O)c(OC)c2)ccc1O — higher, 7.76%
- O=C(/C=C/c1c[nH]c2ccccc12)c1c(O)n(CCc2ccccc2)c(=O)[nH]c1=O — higher, 22.5%
- COc1ccc(CN(C)CC(=O)Nc2sc3c(c2C#N)CCC3)cc1OC — higher, 3.36%

Source: PubChem BioAssay AID1626 (SRMLSC, 2009)
